# Measurements published in PubChem BioAssay AID720513 (Broad Institute, 2013).
# Hit rate of the full screen: of about 2,100 compounds, about 480 (23%) were called active. Not shown: some 5% with an inconclusive outcome.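 Rule for the calls: active = fitted curve reaches 40% activation at or below the top valid concentration, in every replicate test; inconclusive = replicate tests disagree on the call; inactive = the rest, including activity in the opposite direction.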 A selection follows. Entries with a potency or affinity are not part of this list.
# Assay: PGC1a acetylation increase, cellular AlphaLISA – cell-based, cherry-picked samples, set 6, dose response (AID 720513);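 note: cells made to overexpress flag tagged PGC1a plus GCN5 acetyltransferase by viral infection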
# Conditions: U2OS PGC1a acetylation AlphaLISA, overnight, 0 = neutral, -100 = inhibitor control; series mostly up to 19.5 µM
row,SMILES,outcome
1,CCCCC(C(=O)O)C(C)CC(=O)Nc1nncs1 (centres undefined),inactive
2,C[C@@H]1CN([C@@H](C)CO)C(=O)c2cc(C3=CCCC3)cnc2O[C@H]1CN(C)C(=O)Nc1cccc(F)c1,inactive
3,CCOc1ccc(CN2CCNC(=O)C2CC(=O)NCc2ccccn2)cc1 (centres undefined),inactive
4,CSCCC(NC(=O)OC(C)(C)C)C(=O)Oc1ccc2c(=O)c(-c3ccc4c(c3)OCCO4)coc2c1 (centres undefined),inactive
5,O=C(C1CCCO1)N1CCN(Cc2c(O)ccc3ccccc23)CC1 (centres undefined),inactive
6,C[C@@H]1CCCCO[C@H](CN(C)Cc2ccc(C(F)(F)F)cc2)[C@H](C)CN([C@@H](C)CO)C(=O)c2cc(NC(=O)NC3CCCCC3)ccc2O1,inactive
7,COc1ccc(CN(Cc2cccn2C)S(=O)(=O)c2ccccc2)cc1,inactive
8,COc1cccc(-c2noc(C3CCCN(C(=O)Cc4ccccc4)C3)n2)c1 (centres undefined),inactive
9,C[C@H](CO)N1C[C@H](C)[C@H](CN(C)Cc2ccccc2)Oc2cc(Br)ccc2S1(=O)=O,inactive
10,C[C@H]1CN([C@@H](C)CO)S(=O)(=O)c2ccc(Br)cc2O[C@H]1CN(C)S(C)(=O)=O,inactive
11,COc1ccccc1C(NC(C)=O)c1cc(Cl)c2cccnc2c1O (centres undefined),inactive
12,Cc1ccc(CN(C(=O)Cn2nnc3ccccc32)C(C(=O)NCc2ccco2)c2cccs2)cc1 (centres undefined),inactive
13,CC(c1ccco1)N(C(=O)c1cc(Cl)cc(Cl)c1)c1ccccn1 (centres undefined),inactive
14,CC(=O)c1cccc(-c2ccnc3c2CC(C(=O)NCc2ccco2)O3)c1 (centres undefined),inactive
15,C[C@H](CO)N1C[C@H](C)[C@H](CN(C)S(=O)(=O)c2cn(C)cn2)OCCCC[C@H](C)Oc2ccc(NC(=O)Nc3cccc4ccccc34)cc2C1=O,inactive
16,Clc1ccc(C(c2ccccc2Cl)C(Cl)Cl)cc1 (centres undefined),inactive
17,CC(C)Cc1nn2c(=O)cc(O)nc2s1,inactive
18,Cc1ccc(S(=O)(=O)C(NC(=O)c2ccccc2)=C(Cl)Cl)cc1,inactive
19,Cc1cc(OCC(=O)O/N=C(\N)c2ccccc2)cc(C)c1Cl,inactive
20,Cc1ccc(C(CC(=O)O)NC(=O)CCNC(=O)c2ccco2)cc1 (centres undefined),inactive
21,CC(C)CC#Cc1ccc2c(c1)O[C@H](CN(C)Cc1ccccc1)[C@@H](C)CN([C@H](C)CO)S2(=O)=O,inactive
22,COc1cc(-c2cnc3c(NC=O)cc(-c4ccccc4Cl)cn23)cc(OC)c1OC,inactive
23,COc1cc(-c2cnc3c(NC=O)cc(-c4ccccc4)cn23)cc(OC)c1OC,inactive
24,O=C(O)c1cccc(N2C(=O)CSC2c2c(F)cccc2Cl)c1 (centres undefined),inactive

row,SMILES,outcome
1,Cc1cc(C)c(NC(=O)c2ccc(S(=O)(=O)N(C)C)cc2)c(C)n1,inactive
2,OC[C@@H]1CN(Cc2ccccc2)C[C@H](n2cnc3c(NCc4ccco4)ncnc32)O1,inactive
3,CN(C)c1ncnc2c1ncn2C1OC(CO)C(O)C1O (centres undefined),inactive
4,CS(=O)(=O)N1CCCC(C(=O)NCc2ccccn2)C1 (centres undefined),inactive
5,COc1ccc(CN(C)C[C@@H]2OCCCC[C@H](C)Oc3ccc(NS(C)(=O)=O)cc3C(=O)N([C@@H](C)CO)C[C@@H]2C)cc1,inactive
6,C[C@@H]1CN([C@H](C)CO)C(=O)c2cc(C#CC(C)(C)O)cnc2O[C@H]1CN(C)C(=O)c1ccccc1F,inactive
7,Cc1ccc(-c2cnc3c(c2)C(=O)N([C@@H](C)CO)C[C@@H](C)[C@H](CN(C)C)O3)cc1,inactive
8,Cc1noc(C)c1NC(=O)N(C)C[C@H]1Oc2c(NC(=O)c3nc4ccccc4s3)cccc2C(=O)N([C@H](C)CO)C[C@H]1C,inactive
9,COc1ccc(S(=O)(=O)N(C)C[C@H]2Oc3c(NS(=O)(=O)c4ccc(C)cc4)cccc3C(=O)N([C@H](C)CO)C[C@H]2C)cc1,inactive
10,Cc1nn(C)c(C)c1N1C(=O)c2cccc3c(Br)ccc(c23)C1=O,inactive
11,CCC(=O)N1C[C@H](C)[C@@H](OC)CN(C)C(=O)c2cc(NC(=O)Nc3cccc(F)c3)ccc2OC[C@H]1C,inactive
12,C[C@H](CO)N1C[C@H](C)[C@@H](CN(C)Cc2ccc(Oc3ccccc3)cc2)Oc2ccc(N(C)C)cc2CC1=O,inactive
13,O=C(O)CSCC(=O)NCc1ccc(Cl)cc1Cl,inactive
14,Cc1cc(Br)ccc1NC(=O)CN(C)C(=O)CCSc1ccc(F)cc1,inactive
15,Cc1ccc(S(=O)(=O)N2CCN(C(=O)N3CCOCC3)CC2)cc1C,inactive
16,CC(=O)CS(=O)(=O)c1ccc(Oc2ccc(S(=O)(=O)CC(C)=O)cc2)cc1,inactive
17,COc1ccccc1N1CCN(c2ccc(-c3ccccc3)nn2)CC1,inactive
18,CCN(CC)C(=O)CSc1nnc(-c2cccnc2)n1Cc1ccccc1,inactive
19,Cn1c(CO)cnc1SCC(=O)c1ccc(Cl)cc1,inactive
20,Cc1ccc(S(=O)(=O)N[C@H]2C=C[C@@H](CC(=O)NCCN3CCCCC3)O[C@H]2CO)cc1,inactive
21,Cc1ccc(S(=O)(=O)NC2=NCCCCC2)cc1,inactive
22,Cc1ccc(S(=O)(=O)N[C@H]2C=C[C@H](CC(=O)NCCN3CCCCC3)O[C@H]2CO)cc1,inactive
23,Cc1ccc2c(Cl)cc(Cl)c(OCc3c(C)noc3C)c2n1,inactive
24,COc1ccc(-c2cc(-c3ccccc3)c(C#N)c(S(C)=O)n2)cc1 (centres undefined),inactive

row,SMILES,outcome
1,COc1ccc(-n2c(SCC#N)nnc2-c2cccnc2)cc1,inactive
2,O=C(CC(C(=O)O)c1c[nH]c2ccccc12)c1ccccc1 (centres undefined),inactive
3,CN(NC(=O)c1ccccc1)C1=NS(=O)(=O)c2ccccc21,inactive
4,COc1ccc(-c2cc(C(F)(F)F)nc(S(C)(=O)=O)n2)cc1,inactive
5,C=CCNS(=O)(=O)c1cccc2cc(C(=O)O)c(O)cc12,inactive
6,CCCCOc1ccc(C(=O)C(CN2CCOCC2)c2ccccc2)cc1 (centres undefined),inactive
7,O=C(C=Cc1ccccc1)CC(c1ccccc1)N1CCOCC1 (centres undefined),inactive
8,COC(=O)COc1c(/C=C\c2nc(O)c([N+](=O)[O-])c(=O)[nH]2)cccc1OC,inactive
9,COc1cccc(C(=O)Nn2cnnc2)c1OC,inactive
10,Cc1ccc(N)cc1S(=O)(=O)N(C)C,inactive
11,COc1ccc(C(=O)NCCCSC)cc1OC1CCN(C(C)C)CC1,inactive
12,C[C@@H]1CN([C@@H](C)CO)C(=O)c2cc(-c3cccc(C#N)c3)cnc2O[C@H]1CN(C)C(=O)c1ccccn1,inactive
13,Cc1cc(C)c(C#N)c(N2CCN(c3ccccc3)CC2)n1,inactive
14,Cc1cc(S(=O)(=O)Nc2ccc3ccccc3c2)c(C)s1,inactive
15,C=CS(=O)(=O)N(Cc1ccccc1Br)[C@H](CO)Cc1ccccc1,inactive
16,C=CCSc1nccc(-c2cc(Cl)sc2Cl)n1,inactive
17,O=C1C(Cl)=C(N2CCOCC2)C(=O)N1CCc1ccccc1,inactive
18,O=C(CCC1CCCN(C(=O)c2cc(C3CC3)[nH]n2)C1)N1CCN(c2ccccn2)CC1 (centres undefined),inactive
19,CN(C)c1ccnc2sc(C(N)=O)c(N)c12,inactive
20,Cc1noc(C)c1S(=O)(=O)N(C)C[C@H]1Oc2ccc(NS(=O)(=O)c3cccs3)cc2C(=O)N([C@H](C)CO)C[C@H]1C,inactive
21,Nc1cc(N)nc(SCC(=O)Nc2ccccc2N2CCOCC2)n1,inactive
22,CCOc1ccc(/C=C/C(=O)Oc2ccccc2)cc1,inactive
23,CCOC(=O)CS(=O)(=O)c1nc(-c2ccccc2)cc(C(F)(F)F)n1,inactive
24,CSc1cccc(N2CC(C(=O)NCCN3C(=O)S/C(=C\c4cccnc4)C3=O)CC2=O)c1 (centres undefined),inactive

row,SMILES,outcome
1,CN(C)C(=O)C[C@@H]1CC[C@@H]2[C@H](COC[C@@H](O)CN2C(=O)C2CCOCC2)O1,inactive
2,CC(C)C#Cc1ccc([C@@H]2[C@H]3CN(C(=O)NC4CCCC4)CC(=O)N3[C@H]2CO)cc1,inactive
3,O=C(CN(Cc1ccc2c(c1)OCO2)C(=O)CNS(=O)(=O)c1ccccc1)NCc1ccco1,inactive
4,Cc1ccccc1OCC(=O)OCC(=O)NCc1ccc2c(c1)OCO2,inactive
5,CC(=O)Nc1cccc(-c2ccnc3c2CC(C)(C(=O)Nc2ccc4c(c2)OCO4)O3)c1 (centres undefined),inactive
6,Cn1c(SC2=CS(=O)(=O)c3ccccc32)nc2ccccc21,inactive
7,CCOC(=O)CNC(=O)OC1CCN2Cc3ccccc3N=C12 (centres undefined),inactive
8,CN(C)CCNc1oc(COc2ccc(-c3ccccc3)cc2)nc1C#N,inactive
9,C[C@H](CO)N1C[C@H](C)[C@@H](CN(C)C(=O)c2ccccn2)Oc2ncc(-c3cccc(C#N)c3)cc2C1=O,inactive
10,Cc1nc(N(CCO)C2CCCCC2)c2nnn(Cc3ccccc3)c2n1,inactive
11,C[C@H](NC(=O)C[C@H]1CC[C@@H](NC(=O)C2CC2)[C@H](CO)O1)c1ccccc1,inactive
12,C[C@@H]1CCCCO[C@@H](CN(C)C(=O)c2ccncc2)[C@@H](C)CN([C@H](C)CO)C(=O)c2cc(NC(=O)CCCCCC(=O)Nc3ccccc3N)ccc2O1,inactive
13,O=C(CSc1nc2cc(Cl)ccc2s1)NCC1CCCO1 (centres undefined),inactive
14,CN1CCN(C(=O)C[C@@H]2CC[C@@H]3[C@H](COC[C@H](O)CN3CC3CCCCC3)O2)CC1,inactive
15,COc1ccccc1CNC(=O)C[C@@H]1CC[C@@H]2[C@H](COC[C@H](O)CN2C(=O)Nc2ccc(Cl)cc2)O1,inactive
16,Cc1ccc(Nc2nc(-c3c(C)nc4ncccn34)cs2)cc1,inactive
17,Cc1cnc(NC(=O)c2nn(C)cc2[N+](=O)[O-])s1,inactive
18,C[C@@H]1CN([C@H](C)CO)C(=O)c2cc(NC(=O)Nc3ccc(F)cc3)ccc2O[C@@H](C)CCCCO[C@@H]1CN(C)C(=O)NC1CCCCC1,inactive
19,CCCc1nc2c(=O)n(C)c(=O)nc-2n(C)n1,inactive
20,COc1ccccc1N=C1NC(=O)/C(=C/c2ccc(N(C)C)cc2)S1,inactive
21,O=C1/C(=C/c2ccccc2[N+](=O)[O-])COc2ccccc21,inactive
22,O=C1C=CCCN1C(=O)/C=C/c1ccccc1Cl,inactive
